{
  "source": "PubChem BioAssay (Tox21)",
  "note": "Records with an inconclusive call do not appear. The source made the active and inactive calls. The call rests on the fitted dose curve; in most records, active means well fitted inhibition curve with a large enough effect in the signal ratio in the repeat runs (not every such curve was filed as active); inconclusive means weak or mixed curves, or effect the other way; inactive means no such curve, though single readings can be large or run the other way; the % refers to the signal ratio.",
  "data": [
    {"target": "Vitamin D3 receptor (Homo sapiens) (UniProt P11473)", "sequence (P11473 whole entry, looked up)": "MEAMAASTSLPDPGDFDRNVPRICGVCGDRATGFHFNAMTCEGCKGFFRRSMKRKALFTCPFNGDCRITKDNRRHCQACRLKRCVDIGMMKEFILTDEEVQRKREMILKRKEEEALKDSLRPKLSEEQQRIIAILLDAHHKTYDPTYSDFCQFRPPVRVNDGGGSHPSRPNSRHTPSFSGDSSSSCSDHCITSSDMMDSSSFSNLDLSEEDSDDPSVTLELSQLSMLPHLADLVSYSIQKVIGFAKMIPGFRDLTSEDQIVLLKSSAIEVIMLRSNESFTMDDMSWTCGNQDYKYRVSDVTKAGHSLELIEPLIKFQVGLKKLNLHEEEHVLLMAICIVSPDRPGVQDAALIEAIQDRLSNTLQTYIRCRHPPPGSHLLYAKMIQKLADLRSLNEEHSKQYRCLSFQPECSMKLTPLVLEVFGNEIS", "assay": "qHTS assay to identify small molecule antagonists of the vitamin D receptor (VDR) signaling pathway (AID 743223)", "conditions": "VDR-UAS-bla HEK293T, beta-lactamase FRET ratio, 16 h; series mostly up to 61 µM", "text": "U.S. Tox21 Program National Center for Advancing Translational Sciences [NCATS] NIH Chemical Genomics Center [NCGC] U.S. Environmental Protection Agency [EPA] National Institutes of Environmental Health Sciences [NIEHS] National Toxicology Program [NTP] U.S. Food and Drug Administration [FDA] Tox21 Assay Overview: The vitamin D receptor (VDR), a member of nuclear hormone receptor superfamily, plays a critical role in calcium homeostasis and bone metabolism. It is also involved in cell differentiation and growth, and thrombogenicity.\nTox21 Assay Protocol Summary: VDR-bla cells were dispensed at 2,000 cells/5 uL of assay medium per well into black wall/clear-bottom 1536-well plates using a Multidrop Combi (Thermo Fisher Scientific, Waltham, MA) dispenser. After the assay plates were incubated at a 37C and 5% CO2 for 4 h, 23 nL of compounds dissolved in DMSO, positive controls or DMSO only was transferred to the assay plate by a Pintool station (Kalypsys, San Diego, CA), followed by addition of 1 uL of 1alpha, 25-Dihydroxy Vitamin D3 (3 nM, final concentration in the wells) using a Bioraptr Flying Reagent Dispenser (FRD) workstation (Beckman Coulter, Indianapolis, IN). The plates were incubated at 37C and 5% CO2 for 16 h, and then 1 uL of LiveBLAzerTM B/G FRET substrate was added using a Bioraptr FRD. The plates were incubated at room temperature for 2 h and fluorescence intensity was measured by an Envision plate reader (PerkinElmer, Shelton, CT).", "values": [
      {"smiles": "CCCCCCCCCCCCCCCCOS(=O)(=O)O", "outcome": "inactive"},
      {"smiles": "C=CCOc1ccccc1OCC(O)CNC(C)C", "note": "(stereo not given)", "outcome": "inactive"},
      {"smiles": "O=C(NCCO[N+](=O)[O-])c1cccnc1", "outcome": "inactive"},
      {"smiles": "O=C(OCCCCCCOC(=O)c1ccccc1)c1ccccc1", "outcome": "inactive"},
      {"smiles": "CCCCCCCCCCO[C@@H]1O[C@H](CO)[C@@H](O)[C@H](O)[C@H]1O", "outcome": "inactive"},
      {"smiles": "CC(=O)NO", "outcome": "inactive"},
      {"smiles": "CCOc1ccc(N)c([N+](=O)[O-])c1", "outcome": "inactive"},
      {"smiles": "CCCCCCOC(=O)NC(=N)c1ccc(NCc2nc3cc(C(=O)N(CCC(=O)OCC)c4ccccn4)ccc3n2C)cc1", "outcome": "inactive"},
      {"smiles": "Cc1cccc(C)c1OCC(=O)N[C@@H](Cc1ccccc1)[C@@H](O)C[C@H](Cc1ccccc1)NC(=O)[C@H](C(C)C)N1CCCNC1=O", "outcome": "inactive"},
      {"smiles": "Clc1ccc(Cn2c(CN3CCCC3)nc3ccccc32)cc1", "outcome": "inactive"},
      {"smiles": "CN1C[C@H]2c3ccccc3Oc3ccc(Cl)cc3[C@@H]2C1", "outcome": "inactive"},
      {"smiles": "COc1ccc(-c2nc3ccc(C4=NNC(=O)CC4C)cc3[nH]2)cc1", "note": "(stereo not given)", "outcome": "inactive"},
      {"smiles": "COCC(C)OC(C)=O", "note": "(stereo not given)", "outcome": "inactive"},
      {"smiles": "CCOc1ccc(N=Nc2ccc(/C=C/c3ccc(N=Nc4ccc(OCC)cc4)cc3S(=O)(=O)O)c(S(=O)(=O)O)c2)cc1", "outcome": "inactive"},
      {"smiles": "c1ccc(CNCCNCc2ccccc2)cc1", "outcome": "inactive"},
      {"smiles": "c1ccc(-c2ccccn2)nc1", "outcome": "inactive"},
      {"smiles": "Cc1[nH]c(C)c(Cl)c(=O)c1Cl", "outcome": "inactive"},
      {"smiles": "COC(=O)c1ccc(I)cc1S(=O)(=O)NC(=O)Nc1nc(C)nc(OC)n1", "outcome": "inactive"},
      {"smiles": "CN(C)CCOC(c1ccccc1)c1ccc(Br)cc1", "note": "(stereo not given)", "outcome": "inactive"},
      {"smiles": "COCCCN1CCC(NC(=O)c2cc(Cl)c(N)c3c2OCC3)CC1", "outcome": "inactive"},
      {"smiles": "COc1cc2nc(N3CCN(C(=O)C4COc5ccccc5O4)CC3)nc(N)c2cc1OC", "note": "(stereo not given)", "outcome": "inactive"},
      {"smiles": "CCCCNc1ccc(C(=O)OCCOCCOCCOCCOCCOCCOCCOCCOCCOC)cc1", "outcome": "inactive"},
      {"smiles": "CN(C)CCN(Cc1ccccc1)c1ccccn1", "outcome": "inactive"},
      {"smiles": "CCCCCCCC/C=C\\CCCCCCCC(=O)OCC", "outcome": "inactive"},
      {"smiles": "C=C(C)C(=O)OCCO", "outcome": "inactive"},
      {"smiles": "CCOC(=O)Cc1cccc2ccccc12", "outcome": "inactive"},
      {"smiles": "NCCCN1CCOCC1", "outcome": "inactive"},
      {"smiles": "CC(C)=CCC/C(C)=C/CC/C(C)=C/CO", "outcome": "inactive"},
      {"smiles": "O=C(O)c1ccccc1Cl", "outcome": "inactive"},
      {"smiles": "CO[C@@H]1[C@H](OC(=O)/C=C/C=C/C=C/C=C/C(=O)O)CC[C@]2(CO2)[C@H]1[C@@]1(C)O[C@@H]1CC=C(C)C", "outcome": "inactive"},
      {"smiles": "Cc1cc(N)c2cc(NC(=O)Nc3ccc4nc(C)cc(N)c4c3)ccc2n1", "outcome": "inactive"},
      {"smiles": "COc1ccc(C(=O)N2CCN(CC(=O)N3CCOCC3)CC2)cc1", "outcome": "inactive"},
      {"smiles": "Nc1cccc(S(=O)(=O)c2cccc(N)c2)c1", "outcome": "inactive"},
      {"smiles": "CN(C)c1ccc(CCO)cc1", "outcome": "inactive"},
      {"smiles": "O=[N+]([O-])c1ccc2[nH]ncc2c1", "outcome": "inactive"},
      {"smiles": "C=CC1CC2C=CC1C2", "note": "(stereo not given)", "outcome": "inactive"},
      {"smiles": "CN(C)c1ccc(C(c2ccccc2)c2ccc(N(C)C)cc2)cc1", "outcome": "inactive"},
      {"smiles": "COC(C)(C)CCO", "outcome": "inactive"},
      {"smiles": "O=[N+]([O-])c1cccc(S(=O)(=O)O)c1", "outcome": "inactive"},
      {"smiles": "CCC(Cl)CCC(Cl)C(Cl)CC(Cl)C(Cl)C(Cl)CCl", "note": "(stereo not given)", "outcome": "inactive"}
    ]}
  ]
}
